Assay outcomes: PubChem BioAssay, several laboratories
An excerpt weighted towards active compounds, which were near 1.8% of everything screened.
IEC-6 cytotox – cytotoxicity in IEC-6 intestinal epithelial cells, primary screen, cytotoxicity control for KLF5 inhibitor project, cell-based, luminescence; inhibition, % at 5 µM; 290,000 compounds, 0.78% hits; AID 1825, 2009; IEC-6 cytotoxicity, luminescence viability;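 further: 0% = plate median of test compound wells and 100% = cytotoxic reference compound wells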
APP transl inh – inhibitors of APP translation via 5'UTR reporter, primary screen, APP 5'UTR luciferase, SH-SY5Y cells. inhibition, % at 2 µM. AID 1285, 2008. SH-SY5Y APP 5'UTR-luciferase reporter, luminescence. 190,000 compounds, 0.82% hits;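 active means inhibition above a set limit, derived from the sample mean plus 3 SD, cut at about 45% in these data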
BaF3 parental – parental Ba/F3 cell viability inhibition, counter-screen for JAK2V617F inhibitor project, murine pro-B, CellTiter-Glo luminescence; inhibition, % at 5.6 µM; 220,000 compounds, 1.1% hits; CellTiter-Glo ATP luminescence;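 active means inhibition above a per-campaign cutoff, the mean inhibition of all tested compounds plus 3 SD, cut at about 27% in these data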;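 further: 0% = DMSO wells and 100% = JAK Inhibitor I control wells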
KLF5 inh – KLF5 expression inhibitors, primary screen, DLD-1 cells, luminescence; DLD-1 KLF5 promoter-luciferase reporter; inhibition, % at 5 µM; 290,000 compounds, 0.23% hits;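 active means inhibition above a per-plate limit of that plate's mean compound inhibition plus 3 SD, cut at about 60% in these data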;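 further: 0% = DMSO wells and 100% = LY294002 at 200 µM; higher means less KLF5 promoter-driven luciferase light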
Ba/F3 V617F tox – reduced viability of JAK2V617F-dependent Ba/F3 cells, primary screen, JAK2V617F inhibitor project, cell-based, Ba/F3 EpoR-JAK2V617F, luminescence; ATP luminescence; inhibition, % at 5.6 µM; 220,000 compounds, 1.1% hits; AID 1446, 2008;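 active means inhibition above the campaign mean plus 3 SD over all tested compounds, cut at about 24% in these data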;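 further: cytokine-independent growth of Ba/F3 cells driven by EpoR plus mutant JAK2; 0% = DMSO-treated cells and 100% = JAK inhibitor I control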
IEC-6 tox confirm – cytotoxic compounds in IEC-6 epithelial cells, confirmation, cytotoxicity control, cell-based, luminescence | 1,900 compounds, 63% hits | IEC-6 rat intestinal epithelial viability | AID 1907, 2009 | inhibition, % at 5 µM | shares compounds with IEC-6 cytotox;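 further: 0% = vehicle and 100% = reference cytotoxic drug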
* = called active by the depositor; x = not tested or not shown. Unless noted, no stated cut-off is given here; in the data, active means inhibition above about 22%; inactive means the rest.

SMILES | IEC-6 cytotox | APP transl inh | BaF3 parental | KLF5 inh | Ba/F3 V617F tox | IEC-6 tox confirm
O=C(NCC(=O)N1CCCC1)c1ccc(Cl)cc1 | -7 | x | x | -37 | x | x
Cc1ccc2c(CNCc3ccccc3)cc(=O)oc2c1 | 28* | x | x | 40 | x | 29*
Cc1cc(C)cc(NC(=O)c2ccc([N+](=O)[O-])o2)c1 | 103* | 71* | 59* | 9 | 95* | 24*
Cc1ccc2c(C)c(C(=O)N3CCCCC3CO)oc2c1C (stereo unspecified) | 0 | x | x | -26 | x | x
Nc1cccc(C(=O)OCC(=O)Nc2cccc3c2C(=O)c2ccccc2C3=O)c1 | 2 | 10 | 4 | -24 | 1 | x
O=C(CSc1cccc[n+]1[O-])c1ccccc1Br | 85* | -8 | 7 | 4 | 7 | 7
Cc1cc(N2CCN(C)CC2)nc2ccc(NC(=S)N3CCCCC3)cc12 | -2 | -18 | 5 | -24 | 1 | x
COC(=O)c1ccc(NC(=O)Cn2c(-c3nonc3N)nc3ccccc32)cc1 | 2 | 12 | 1 | -22 | -4 | x
Cc1cc([N+](=O)[O-])nn1CC(=O)NCc1ccc(Cl)cc1 | 0 | x | x | -14 | x | x
O=C(N/N=C/c1cccnc1)c1cccc(NC(=O)c2cccc(Br)c2)c1 | 6 | x | x | -14 | x | x
CC1=C(C(=O)Nc2cc(C(=O)N3CCC(C)CC3)ccc2C)SCCO1 | -7 | x | x | 12 | x | x
Cc1ccc(NCC(=O)NNC2=NCCC2)c(C)c1 | 7 | 6 | 0 | -9 | 2 | x
CC(OC(=O)Cc1c(F)cccc1Cl)C(=O)NCCC1=CCCCC1 (stereo unspecified) | -4 | -4 | 6 | -38 | 1 | x
CSCCOC(=O)c1[nH]c2c(c1C)C(=O)CC(c1ccco1)C2 (stereo unspecified) | 74* | 95* | 73* | 59 | 72* | 48*
O=C(O)CCNc1ccc(NCCC(=O)O)c2c1C(=O)c1ccccc1C2=O | 24* | x | x | -1 | x | 10
NC(N)=Nc1ccc(N=C(N)N)cc1 | 97* | x | 3 | -9 | -3 | 98*
O=C(CSc1ccccc1)Nc1ccc2c(c1)OCCO2 | -2 | x | x | -151 | x | x
Cc1cc(=O)n(C)c2ccc(S(=O)(=O)N3CCOCC3)cc12 | 15 | x | x | -22 | x | x
COc1ccc(-n2c(=S)[nH]c3cc(C(=O)Nc4ccc(F)cc4)ccc3c2=O)c(OC)c1 | 32* | x | x | 50 | x | 18
CCC(=O)NC(c1ccc(Cl)cc1Cl)c1ccc2cccnc2c1O (stereo unspecified) | 26* | x | x | 86* | x | 70*
CC1=NN(c2nc(-c3ccc(C)cc3)cs2)C(=O)C1N=Nc1cccc(O)c1 (stereo unspecified) | -7 | 5 | 8 | -34 | 3 | x
CCC(C)(C)NC(=O)CN(C(=O)CCC(=O)Nc1nccs1)c1ccc(C)cc1 | -2 | x | x | -38 | x | x
CC(C)NC1=C(Cl)C(=O)c2ccccc2C1=O | 44* | -1 | 7 | -52 | 4 | 17
COc1ccc(OCc2cc(/C=N\NC(=O)c3ccccc3)ccc2OC)cc1 | 33* | x | x | 4 | x | 9
CCCn1c(SCC(=O)Nc2ccccc2OC)nnc1-c1ccco1 | 35* | x | x | 39 | x | 16
SMILES | IEC-6 cytotox | APP transl inh | BaF3 parental | KLF5 inh | Ba/F3 V617F tox | IEC-6 tox confirm
Cc1ccc(NC(=S)NNC(=O)c2ccccc2OC(F)F)cc1 | 28* | -14 | 41* | 0 | 26* | 11
CC(=O)c1cccc(NC(=O)CNC(=O)Cc2ccccc2)c1 | -6 | x | x | -1 | x | x
NS(=O)(=O)c1ccc(N/N=C/c2cn(-c3ccccc3)nc2-c2cccs2)c([N+](=O)[O-])c1 | -5 | 1 | 3 | -7 | 3 | x
CCC(NS(=O)(=O)c1ccc(OC)cc1)C(=O)NCCc1ccccc1 (stereo unspecified) | 2 | x | x | -8 | x | x
CCN1C(=O)C(O)(C2COC(C)(C)CC2=O)c2cc(Br)ccc21 (stereo unspecified) | 84* | 5 | 33* | -5 | 22 | 1
CC1CC(C)(C)Nc2ccc(OC(=O)c3ccco3)cc21 (stereo unspecified) | 9 | 30 | 6 | -11 | 4 | x
CN(C)CCCNS(=O)(=O)c1ccc(Cl)s1 | 3 | -6 | 16 | -4 | 3 | x
Cc1cc2oc(=O)cc(CN3CCOCC3)c2c(C)c1Cl | 4 | x | x | -37 | x | x
Cc1ccc2nc(C)c(CN3CCN(c4ccc([N+](=O)[O-])cc4Cl)CC3)n2c1 | 26* | x | x | -7 | x | 47*
Cc1[nH]c2ccc(-c3n[nH]c(=S)n3-c3ccccc3)cc2c1C | 49* | -15 | 3 | -32 | -2 | 32*
COc1ccc(C(=O)c2ccc(OC)c(N)c2)cc1N | 76* | 91* | 81* | 38 | 81* | 61*
O=C(Nc1ccn(Cc2c(F)c(F)cc(F)c2F)n1)c1ccc(COc2ccccc2Cl)cc1 | 2 | -16 | 2 | -27 | -1 | x
COc1cccc(NC(=S)Nc2cccc3ccccc23)c1 | 36* | x | x | -109 | x | 7
O=[N+]([O-])c1ccc(N=Nc2ncc[nH]2)cc1 | 81* | x | x | -4 | x | 13
COC(=O)c1c(C)oc2ccc(N(C(=O)c3ccncc3)S(=O)(=O)c3ccc(C)cc3)cc12 | 52* | 89* | 75* | 45 | 86* | 57*
CCN1CCN(c2nc(Nc3ccccc3F)nc(N)c2[N+](=O)[O-])CC1 | 2 | x | -4 | -23 | -5 | x
CCOC(=O)C1CCN(C(=O)CSc2nc3ncccc3[nH]2)CC1 | 6 | x | x | -33 | x | x
Cc1ccc2[nH]c3c(N4CCN(Cc5ccc6c(c5)OCO6)CC4)ncnc3c2c1 | 8 | -18 | 1 | -12 | -3 | x
Cc1ccc(S(=O)(=O)/N=C(/Nc2cccc3ccccc23)c2ccc(F)cc2)cc1 | -2 | x | x | -36 | x | x
CCCCn1c(=O)[nH]c(=O)c2c1nc(Cn1ncc(Cl)c(Cl)c1=O)n2CCC | 102* | x | x | 50 | x | 28*
S=C(Nc1ccc(Cl)cc1)N1CCCCC1 | 2 | 2 | 12 | -8 | 5 | x
CCc1csc(CCNC(=O)C2CCC(=O)N(Cc3cccc(C(F)(F)F)c3)C2)n1 (stereo unspecified) | 4 | x | x | -35 | x | x
CCOC(=O)N1CCN(C(=S)NC)CC1 | 2 | -6 | 4 | -5 | -2 | x
COc1cc(OC)c(NC2=CC(=O)C(=O)c3ccccc32)cc1Cl | 78* | x | x | 42 | x | 31*
CCN(CC1COc2ccccc2O1)C(=S)Nc1ccccc1 (stereo unspecified) | 8 | -1 | 8 | 2 | 0 | x
SMILES | IEC-6 cytotox | APP transl inh | BaF3 parental | KLF5 inh | Ba/F3 V617F tox | IEC-6 tox confirm
Cc1ccc2sc(N(CCCN(C)C)C(=O)CCS(=O)(=O)c3ccccc3)nc2c1C | 24* | x | x | 5 | x | 5
COc1cccc(NC(=O)C(=O)N/N=C/c2cc(C)n(-c3ccc(Cl)c(Cl)c3)c2C)c1 | 6 | -22 | 4 | 1 | 3 | x
C=CCNC(=O)c1onc(CSc2ccc(F)c(F)c2)c1C(=O)O | -4 | -33 | 0 | -25 | -1 | x
COc1ccc(/C=N/Nc2ncnc(Cl)c2N)cc1OC | 1 | -12 | 4 | -36 | 2 | x
COc1cc(/C=C/c2ccc3cccc(O)c3n2)cc(Br)c1OC | -1 | x | x | -63 | x | x
COc1ccc(/C=N/NC(=O)c2[nH]c3ccc(Br)cc3c2-c2ccccc2)c(C(=O)O)c1OC | 0 | x | 0 | 3 | -4 | x
